“And” between values parts separate entries of the source, which are not always exact repeats. Equal values may be shown once. A structure can be active in one record and inactive in another. The source made the active and inactive calls. Unless noted, no rule for the calls is given here.
Key:
[1] = liver-stage malaria parasite growth inhibition, primary screen, cell-based, HepG2, luciferase luminescence, HepG2 viability (AID 624349; in the data active = parasite load remaining mostly below about 12%, no sharp cut-off; inactive = mostly above about 10%;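 also: 100% = mean of DMSO negative control wells on the same plate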); conditions: P. berghei liver stage in HepG2, luciferase luminescence, concentration not given here; parasite load remaining: stronger effect = lower value; viability: measured here: HepG2 viability without parasites
[2] = tested on: Hepatitis C virus NS3 helicase; test: HCV NS3 helicase inhibitors, primary screen, biochemical, fluorescence polarization, LOPAC1280 library (AID 687035; in the data active = inhibition above about 37%); conditions: Purified HCV NS3 helicase, Cy5-dT15 ssDNA binding fluorescence polarization; stronger effect = higher value; concentration not given here
[3] = Cy5 fluorescence quenching or enhancement artefacts, artefact control for HCV NS3 helicase inhibitor project, biochemical, LOPAC1280 (AID 687037); conditions: Cy5-DNA-NS3h complex fluorescence interference counterscreen
[4] = Cy5 fluorescence interference with SSB-bound oligo, artefact control for HCV NS3 helicase inhibitor project, biochemical, NIH Clinical Collection, E. coli SSB (AID 743268)
[5] = tested on: Hepatitis C virus NS3 helicase; test: HCV NS3 helicase inhibitors, primary screen, biochemical, fluorescence polarization, NIH Clinical Collection (AID 743270); conditions: NS3 helicase binding to Cy5-dT15 DNA, stronger effect = higher value, concentration not given here
[6] = biological target: Single-stranded DNA-binding protein (Escherichia coli (strain K12)) (UniProt P0AGE0); test: E. coli SSB displacement from DNA, counter-screen for HCV NS3 helicase inhibitor project, biochemical, fluorescence polarization, NIH Clinical Collection (AID 743271; in the data active = inhibition above about 28%); conditions: stronger effect = higher value, concentration not given here
[7] = fluorescence interference in NS3h assay format, artefact control for HCV NS3 helicase inhibitor project, biochemical, NIH Clinical Collection (AID 743272); conditions: fluorescence interference counterscreen, stronger effect = lower value;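 also: HCV NS3 helicase with a Cy5 labelled single stranded DNA probe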
[8] = tested on: Neuropilin-2 / VEGF-C interaction (human); test: inhibitors of NRP2–VEGF-C binding, biochemical, microplate binding format, z-score (AID 743281); conditions: microplate NRP2/VEGF-C binding assay; stronger effect = lower value
[9] = stimulators of nuclear beta-catenin in C2C12, primary screen, imaging, WNT3A-conditioned medium, mouse C2C12, NPC library (AID 1117326; in the data active = nuclear beta-catenin stimulation mostly above about 4.2%, no sharp cut-off; inactive = mostly below about 10%); conditions: stronger effect = higher value

| SMILES | parasite load remaining [1] | viability [1] | inhibition [2] | fluorescence ratio (interference) [3] | fluorescence ratio [4] | inhibition [5] | inhibition [6] | fluorescence ratio [7] | z-score [8] | nuclear beta-catenin stimulation ([9]; at 10 µM) | nuclear beta-catenin stimulation ([9]; stimulation, at 2 µM) [%] |
| --- | --- | --- | --- | --- | --- | --- | --- | --- | --- | --- | --- |
| c1cnc(N2CCN(Cc3ccc4c(c3)OCO4)CC2)nc1 | 105% (inactive) and 100% (inactive) and 31.2% (inactive) | 78.5% and 71.3% and 101% | -1% (inactive) | 1 (inactive) | 1.01 (inactive) | -5.94% (inactive) | -0.87% (inactive) | 0.96 (inactive) | -0.0568 (inactive) | 0.7% (inactive) | 4.1 |
| Cc1cn([C@H]2C=C[C@@H](CO)O2)c(=O)[nH]c1=O | 72.2% (inactive) and 110% (inactive) | 107% and 74.4% | -2% (inactive) | 1 (inactive) | 1.04 (inactive) and 0.101 (active) | -3.56% (inactive) and -2.27% (inactive) | -0.87% (inactive) and -5.05% (inactive) | 0.98 (inactive) and 1.04 (inactive) | 0.0189 (inactive) | -0.2% (inactive) | 1.1 |
| CN(C)CC[C@@H](c1ccc(Br)cc1)c1ccccn1 | 84.6% (inactive) | 70.1% | 0% (inactive) | 1 (inactive) | 1.07 (inactive) | -2.77% (inactive) | -3.18% (inactive) | 0.87 (inactive) | -0.605 (inactive) | 1.1% (inactive) | -0.3 |
| COc1cc2c(cc1OC)-c1cc(=Nc3c(C)cc(C)cc3C)n(C)c(=O)n1CC2 | 22.9% (inactive) | 56.5% | 1% (inactive) | 0.9 (inactive) |  |  |  |  |  | 1.1% (inactive) | -0.6 |
| C[C@]12CC[C@@H]3c4ccc(O)cc4CC[C@H]3[C@@H]1CCC2=O | 74.7% (inactive) and 24.8% (inactive) | 91.5% and 73.5% | -4% (inactive) | 1 (inactive) |  |  |  |  |  | 2.2% (inactive) | -0.2 |
| COc1cc(C(=O)OCCCN2CCCN(CCCOC(=O)c3cc(OC)c(OC)c(OC)c3)CC2)cc(OC)c1OC | 44% (inactive) and 120% (inactive) and 14% (inactive) | 47.9% and 91.2% and 76.5% | -3% (inactive) | 1 (inactive) |  |  |  |  |  | 1.3% (inactive) | 1.7 |
| C[C@H](NC(CCc1ccccc1)C(=O)O)C(=O)N1CCC[C@H]1C(=O)O (some centres not stated) | 94.1% (inactive) and 49.6% (inactive) | 70.8% and 156% | -5% (inactive) | 1 (inactive) | 1.07 (inactive) | 1.19% (inactive) | 2.98% (inactive) | 1 (inactive) | 0.126 (inactive) | -0.9% (inactive) | -2.8 |

— PubChem BioAssay
